Assay results published in ChEMBL document CHEMBL2218924, “A broad activity screen in support of a chemogenomic map for kinase signalling research and drug discovery” (Biochem J, 2013).

What was measured:
[1] = target: Homeodomain-interacting protein kinase 3 (Homo sapiens) (UniProt Q9H422); conditions: at 10 µM
[2] = target: T1, Serine/threonine-protein kinase haspin (Homo sapiens) (UniProt Q8TF76); conditions: at 1 µM
T1 sequence (whole entry): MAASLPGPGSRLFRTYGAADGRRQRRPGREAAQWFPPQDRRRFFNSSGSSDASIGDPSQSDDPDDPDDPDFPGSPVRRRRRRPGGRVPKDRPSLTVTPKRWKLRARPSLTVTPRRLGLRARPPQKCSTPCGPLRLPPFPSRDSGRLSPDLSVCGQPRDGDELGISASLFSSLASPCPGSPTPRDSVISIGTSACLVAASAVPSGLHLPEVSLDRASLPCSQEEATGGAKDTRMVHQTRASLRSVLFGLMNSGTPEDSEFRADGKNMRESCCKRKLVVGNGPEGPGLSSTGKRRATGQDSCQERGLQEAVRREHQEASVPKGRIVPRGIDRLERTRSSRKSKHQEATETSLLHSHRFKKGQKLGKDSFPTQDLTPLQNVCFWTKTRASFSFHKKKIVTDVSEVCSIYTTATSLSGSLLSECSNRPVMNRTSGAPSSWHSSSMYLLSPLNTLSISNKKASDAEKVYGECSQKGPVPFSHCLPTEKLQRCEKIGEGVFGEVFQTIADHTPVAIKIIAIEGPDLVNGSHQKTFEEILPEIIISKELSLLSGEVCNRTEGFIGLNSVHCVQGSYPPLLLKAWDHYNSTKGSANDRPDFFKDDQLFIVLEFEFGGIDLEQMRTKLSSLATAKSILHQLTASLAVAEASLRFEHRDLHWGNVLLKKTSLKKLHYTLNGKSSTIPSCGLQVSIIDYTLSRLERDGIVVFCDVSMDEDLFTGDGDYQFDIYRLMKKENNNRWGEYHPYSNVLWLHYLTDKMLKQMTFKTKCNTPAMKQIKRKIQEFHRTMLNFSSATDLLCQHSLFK

[3] = target: T1, Serine/threonine-protein kinase haspin (Homo sapiens); conditions: at 10 µM
[4] = target: Tyrosine-protein kinase HCK (Homo sapiens) (UniProt P08631); conditions: at 1 µM
Tyrosine-protein kinase HCK (Homo sapiens), sequence (P08631 2-526 limits assumed): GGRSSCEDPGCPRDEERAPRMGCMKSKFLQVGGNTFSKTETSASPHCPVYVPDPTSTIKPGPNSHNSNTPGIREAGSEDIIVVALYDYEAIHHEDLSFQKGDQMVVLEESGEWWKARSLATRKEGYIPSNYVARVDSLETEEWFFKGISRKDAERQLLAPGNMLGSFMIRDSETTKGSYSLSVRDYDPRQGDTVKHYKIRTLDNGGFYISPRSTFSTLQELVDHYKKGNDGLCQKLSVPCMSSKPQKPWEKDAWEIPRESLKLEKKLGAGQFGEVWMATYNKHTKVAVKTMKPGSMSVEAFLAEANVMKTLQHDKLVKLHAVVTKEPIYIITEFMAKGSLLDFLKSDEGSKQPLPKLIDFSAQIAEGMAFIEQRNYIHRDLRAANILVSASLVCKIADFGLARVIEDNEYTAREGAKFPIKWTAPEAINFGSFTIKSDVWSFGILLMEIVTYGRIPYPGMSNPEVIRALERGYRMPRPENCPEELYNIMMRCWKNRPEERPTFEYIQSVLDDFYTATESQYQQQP

[5] = target: Tyrosine-protein kinase HCK (Homo sapiens) (UniProt P08631); conditions: at 10 µM
[6] = target: Tyrosine-protein kinase HCK (Homo sapiens) (UniProt P08631); conditions: at 1 µM; remark: listed apart in the source
[7] = target: Tyrosine-protein kinase HCK (Homo sapiens) (UniProt P08631); conditions: at 10 µM; remark: listed apart in the source
[8] = target: Insulin-like growth factor 1 receptor (Homo sapiens) (UniProt P08069); conditions: at 1 µM
Insulin-like growth factor 1 receptor (Homo sapiens), sequence (P08069 31-736 limits assumed): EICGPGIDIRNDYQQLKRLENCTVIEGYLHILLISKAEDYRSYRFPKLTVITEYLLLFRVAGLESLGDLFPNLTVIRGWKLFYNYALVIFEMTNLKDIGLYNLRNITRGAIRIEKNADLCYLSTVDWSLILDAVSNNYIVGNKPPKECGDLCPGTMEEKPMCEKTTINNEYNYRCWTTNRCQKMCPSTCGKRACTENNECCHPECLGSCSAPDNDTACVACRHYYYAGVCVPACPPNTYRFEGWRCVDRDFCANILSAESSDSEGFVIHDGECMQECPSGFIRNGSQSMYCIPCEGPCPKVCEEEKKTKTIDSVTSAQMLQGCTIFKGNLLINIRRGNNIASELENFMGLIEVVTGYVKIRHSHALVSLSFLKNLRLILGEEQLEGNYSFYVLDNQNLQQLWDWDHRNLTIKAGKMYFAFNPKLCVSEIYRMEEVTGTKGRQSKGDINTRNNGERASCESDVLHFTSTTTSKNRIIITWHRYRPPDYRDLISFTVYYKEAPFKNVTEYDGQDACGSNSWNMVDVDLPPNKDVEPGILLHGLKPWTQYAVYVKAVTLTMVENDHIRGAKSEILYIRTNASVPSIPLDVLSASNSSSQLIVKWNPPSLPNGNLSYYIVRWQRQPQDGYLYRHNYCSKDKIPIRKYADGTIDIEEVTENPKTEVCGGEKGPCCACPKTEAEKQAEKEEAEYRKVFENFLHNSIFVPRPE
Insulin-like growth factor 1 receptor (Homo sapiens), sequence (P08069 741-1367 limits assumed): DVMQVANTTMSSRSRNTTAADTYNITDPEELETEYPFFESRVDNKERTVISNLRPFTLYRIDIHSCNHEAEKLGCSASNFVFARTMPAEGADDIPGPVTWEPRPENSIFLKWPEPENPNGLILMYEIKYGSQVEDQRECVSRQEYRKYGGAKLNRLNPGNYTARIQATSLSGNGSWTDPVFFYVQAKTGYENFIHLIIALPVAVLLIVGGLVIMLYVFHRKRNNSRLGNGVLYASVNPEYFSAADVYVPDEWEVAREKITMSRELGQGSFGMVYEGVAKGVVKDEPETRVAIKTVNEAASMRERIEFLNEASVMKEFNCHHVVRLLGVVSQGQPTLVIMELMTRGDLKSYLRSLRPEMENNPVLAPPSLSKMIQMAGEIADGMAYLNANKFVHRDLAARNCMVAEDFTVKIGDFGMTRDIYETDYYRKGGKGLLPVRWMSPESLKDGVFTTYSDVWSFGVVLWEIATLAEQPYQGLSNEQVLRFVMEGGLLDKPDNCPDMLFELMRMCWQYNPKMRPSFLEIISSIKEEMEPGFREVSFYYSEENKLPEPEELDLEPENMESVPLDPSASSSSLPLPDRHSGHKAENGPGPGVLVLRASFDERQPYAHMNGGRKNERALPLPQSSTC

[9] = target: Insulin-like growth factor 1 receptor (Homo sapiens) (UniProt P08069); conditions: at 10 µM
[10] = target: T2, Protein kinase C zeta type (Homo sapiens) (UniProt Q05513); conditions: at 10 µM
T2 sequence (whole entry): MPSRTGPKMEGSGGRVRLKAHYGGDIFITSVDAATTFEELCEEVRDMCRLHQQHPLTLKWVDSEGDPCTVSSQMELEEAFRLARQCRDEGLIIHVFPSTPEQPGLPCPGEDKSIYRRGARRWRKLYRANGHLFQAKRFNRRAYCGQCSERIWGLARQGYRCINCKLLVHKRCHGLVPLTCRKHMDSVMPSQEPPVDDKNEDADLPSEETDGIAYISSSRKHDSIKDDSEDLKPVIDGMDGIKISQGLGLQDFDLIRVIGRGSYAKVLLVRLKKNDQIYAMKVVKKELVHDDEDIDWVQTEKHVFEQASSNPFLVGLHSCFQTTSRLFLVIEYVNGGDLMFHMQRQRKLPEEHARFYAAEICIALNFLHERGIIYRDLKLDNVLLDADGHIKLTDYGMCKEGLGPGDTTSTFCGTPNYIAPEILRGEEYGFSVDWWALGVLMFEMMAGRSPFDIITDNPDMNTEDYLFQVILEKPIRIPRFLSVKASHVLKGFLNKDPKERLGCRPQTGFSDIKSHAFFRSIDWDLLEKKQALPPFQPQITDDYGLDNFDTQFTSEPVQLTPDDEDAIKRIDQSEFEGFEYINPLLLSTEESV

[11] = target: Protein kinase C eta type (Homo sapiens) (UniProt P24723); conditions: at 1 µM
Protein kinase C eta type (Homo sapiens), sequence (P24723 whole entry): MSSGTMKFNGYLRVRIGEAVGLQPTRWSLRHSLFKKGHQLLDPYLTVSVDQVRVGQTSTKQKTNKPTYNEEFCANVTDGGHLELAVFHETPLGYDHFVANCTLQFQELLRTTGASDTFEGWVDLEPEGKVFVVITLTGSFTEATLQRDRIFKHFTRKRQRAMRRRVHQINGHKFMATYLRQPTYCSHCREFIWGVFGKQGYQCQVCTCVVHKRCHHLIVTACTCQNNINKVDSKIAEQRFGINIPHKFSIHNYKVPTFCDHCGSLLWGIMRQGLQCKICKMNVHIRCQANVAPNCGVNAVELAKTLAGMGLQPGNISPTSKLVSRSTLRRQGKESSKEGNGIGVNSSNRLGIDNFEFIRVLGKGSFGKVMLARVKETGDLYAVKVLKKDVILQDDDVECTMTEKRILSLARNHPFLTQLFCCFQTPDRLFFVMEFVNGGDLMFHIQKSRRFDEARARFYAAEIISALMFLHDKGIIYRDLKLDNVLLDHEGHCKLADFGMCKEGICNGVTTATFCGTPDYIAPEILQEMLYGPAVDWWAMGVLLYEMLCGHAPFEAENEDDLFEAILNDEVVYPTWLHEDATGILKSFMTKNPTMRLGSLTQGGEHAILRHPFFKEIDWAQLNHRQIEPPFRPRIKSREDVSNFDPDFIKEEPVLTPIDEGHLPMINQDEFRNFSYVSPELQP

[12] = target: Protein kinase C eta type (Homo sapiens) (UniProt P24723); conditions: at 10 µM
[13] = target: Protein kinase C theta type (Homo sapiens) (UniProt Q04759); conditions: at 1 µM
Protein kinase C theta type (Homo sapiens), sequence (Q04759 whole entry, looked up): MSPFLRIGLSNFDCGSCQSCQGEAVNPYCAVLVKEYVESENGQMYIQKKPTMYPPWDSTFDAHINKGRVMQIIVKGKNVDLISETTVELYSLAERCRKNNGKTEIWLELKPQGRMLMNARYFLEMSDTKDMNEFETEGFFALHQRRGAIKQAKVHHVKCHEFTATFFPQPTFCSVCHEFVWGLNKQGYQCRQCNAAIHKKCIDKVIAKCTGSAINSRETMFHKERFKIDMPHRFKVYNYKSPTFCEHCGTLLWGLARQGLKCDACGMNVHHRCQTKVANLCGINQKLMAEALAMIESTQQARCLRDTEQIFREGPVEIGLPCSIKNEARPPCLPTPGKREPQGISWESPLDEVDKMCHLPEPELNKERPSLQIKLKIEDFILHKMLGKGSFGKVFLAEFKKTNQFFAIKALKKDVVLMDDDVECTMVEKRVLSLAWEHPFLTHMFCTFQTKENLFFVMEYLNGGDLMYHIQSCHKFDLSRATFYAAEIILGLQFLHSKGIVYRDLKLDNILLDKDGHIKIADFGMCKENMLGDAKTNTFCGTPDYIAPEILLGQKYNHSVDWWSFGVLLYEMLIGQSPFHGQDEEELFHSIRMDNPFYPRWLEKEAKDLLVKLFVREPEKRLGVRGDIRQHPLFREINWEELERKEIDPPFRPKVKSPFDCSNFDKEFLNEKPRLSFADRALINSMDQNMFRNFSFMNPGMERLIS

[14] = target: Protein kinase C theta type (Homo sapiens) (UniProt Q04759); conditions: at 10 µM
[15] = target: T3, Protein kinase C iota type (Homo sapiens) (UniProt P41743); conditions: at 1 µM
T3 sequence (whole entry): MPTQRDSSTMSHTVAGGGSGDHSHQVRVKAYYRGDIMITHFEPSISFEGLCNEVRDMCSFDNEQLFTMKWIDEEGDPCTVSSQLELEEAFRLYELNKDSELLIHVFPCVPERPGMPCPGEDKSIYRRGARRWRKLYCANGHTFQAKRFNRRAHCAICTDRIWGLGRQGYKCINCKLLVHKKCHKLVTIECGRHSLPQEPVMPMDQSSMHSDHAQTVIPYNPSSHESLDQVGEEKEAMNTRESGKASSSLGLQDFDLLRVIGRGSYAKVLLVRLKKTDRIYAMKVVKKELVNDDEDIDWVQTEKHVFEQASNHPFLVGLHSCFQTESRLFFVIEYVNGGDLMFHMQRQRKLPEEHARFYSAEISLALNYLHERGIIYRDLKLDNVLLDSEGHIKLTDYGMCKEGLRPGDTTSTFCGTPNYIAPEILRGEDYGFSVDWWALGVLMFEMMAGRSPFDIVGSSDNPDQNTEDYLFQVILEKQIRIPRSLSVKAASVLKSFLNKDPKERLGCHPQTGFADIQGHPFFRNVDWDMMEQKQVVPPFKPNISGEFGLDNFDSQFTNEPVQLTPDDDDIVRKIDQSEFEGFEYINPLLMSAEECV

[16] = target: T3, Protein kinase C iota type (Homo sapiens); conditions: at 10 µM
[17] = target: T4, Serine/threonine-protein kinase D1 (Homo sapiens) (UniProt Q15139); conditions: at 1 µM
T4 sequence (whole entry): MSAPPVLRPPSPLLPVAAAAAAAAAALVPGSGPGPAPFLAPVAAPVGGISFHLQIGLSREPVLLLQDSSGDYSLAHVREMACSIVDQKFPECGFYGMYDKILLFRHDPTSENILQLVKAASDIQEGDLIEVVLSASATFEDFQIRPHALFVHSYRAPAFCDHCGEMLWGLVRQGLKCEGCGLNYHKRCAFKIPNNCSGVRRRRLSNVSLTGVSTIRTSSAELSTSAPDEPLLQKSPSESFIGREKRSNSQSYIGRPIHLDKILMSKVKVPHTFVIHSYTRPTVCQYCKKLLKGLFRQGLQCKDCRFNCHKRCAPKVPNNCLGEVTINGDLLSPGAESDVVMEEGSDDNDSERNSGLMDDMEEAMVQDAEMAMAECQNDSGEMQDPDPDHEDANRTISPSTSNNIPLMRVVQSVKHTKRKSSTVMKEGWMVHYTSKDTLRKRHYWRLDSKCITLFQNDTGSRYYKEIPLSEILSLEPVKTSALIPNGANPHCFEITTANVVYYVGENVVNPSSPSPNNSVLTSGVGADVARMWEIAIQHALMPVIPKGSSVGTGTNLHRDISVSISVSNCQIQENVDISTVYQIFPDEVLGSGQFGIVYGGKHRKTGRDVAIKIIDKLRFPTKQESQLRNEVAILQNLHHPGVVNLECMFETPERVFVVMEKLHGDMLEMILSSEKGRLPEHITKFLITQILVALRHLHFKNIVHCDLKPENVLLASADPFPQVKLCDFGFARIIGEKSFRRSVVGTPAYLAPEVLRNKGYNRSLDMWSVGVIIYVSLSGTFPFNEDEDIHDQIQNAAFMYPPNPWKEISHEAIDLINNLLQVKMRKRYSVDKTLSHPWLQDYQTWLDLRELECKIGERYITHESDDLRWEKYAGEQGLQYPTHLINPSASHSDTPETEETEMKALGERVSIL

[18] = target: T4, Serine/threonine-protein kinase D1 (Homo sapiens); conditions: at 10 µM
[19] = target: T5, Serine/threonine-protein kinase D2 (Homo sapiens) (UniProt Q9BZL6); conditions: at 1 µM
T5 sequence (whole entry): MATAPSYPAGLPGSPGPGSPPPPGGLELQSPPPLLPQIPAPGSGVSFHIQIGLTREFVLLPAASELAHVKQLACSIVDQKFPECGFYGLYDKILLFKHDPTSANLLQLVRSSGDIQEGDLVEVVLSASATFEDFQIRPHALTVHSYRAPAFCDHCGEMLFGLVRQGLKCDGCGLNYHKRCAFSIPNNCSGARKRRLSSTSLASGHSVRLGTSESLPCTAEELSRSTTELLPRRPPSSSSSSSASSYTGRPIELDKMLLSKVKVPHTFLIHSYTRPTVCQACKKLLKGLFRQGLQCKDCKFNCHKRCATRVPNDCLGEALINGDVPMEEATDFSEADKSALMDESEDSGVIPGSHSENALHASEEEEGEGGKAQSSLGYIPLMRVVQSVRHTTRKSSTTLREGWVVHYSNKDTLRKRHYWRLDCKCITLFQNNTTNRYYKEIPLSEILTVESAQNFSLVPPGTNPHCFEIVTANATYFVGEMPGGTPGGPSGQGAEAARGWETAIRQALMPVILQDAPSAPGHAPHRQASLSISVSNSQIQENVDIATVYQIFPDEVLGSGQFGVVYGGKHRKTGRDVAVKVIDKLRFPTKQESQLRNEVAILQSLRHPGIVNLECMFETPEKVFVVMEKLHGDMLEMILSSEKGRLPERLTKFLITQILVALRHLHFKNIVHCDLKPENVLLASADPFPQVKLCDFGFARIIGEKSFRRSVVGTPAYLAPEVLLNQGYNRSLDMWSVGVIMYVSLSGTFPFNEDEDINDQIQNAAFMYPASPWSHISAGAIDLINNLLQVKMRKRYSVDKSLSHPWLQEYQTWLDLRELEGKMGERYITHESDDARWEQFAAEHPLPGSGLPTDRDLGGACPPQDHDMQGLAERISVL

[20] = target: T5, Serine/threonine-protein kinase D2 (Homo sapiens); conditions: at 10 µM

Homeodomain-interacting protein kinase 3 (Homo sapiens), sequence (Q9H422 whole entry, looked up): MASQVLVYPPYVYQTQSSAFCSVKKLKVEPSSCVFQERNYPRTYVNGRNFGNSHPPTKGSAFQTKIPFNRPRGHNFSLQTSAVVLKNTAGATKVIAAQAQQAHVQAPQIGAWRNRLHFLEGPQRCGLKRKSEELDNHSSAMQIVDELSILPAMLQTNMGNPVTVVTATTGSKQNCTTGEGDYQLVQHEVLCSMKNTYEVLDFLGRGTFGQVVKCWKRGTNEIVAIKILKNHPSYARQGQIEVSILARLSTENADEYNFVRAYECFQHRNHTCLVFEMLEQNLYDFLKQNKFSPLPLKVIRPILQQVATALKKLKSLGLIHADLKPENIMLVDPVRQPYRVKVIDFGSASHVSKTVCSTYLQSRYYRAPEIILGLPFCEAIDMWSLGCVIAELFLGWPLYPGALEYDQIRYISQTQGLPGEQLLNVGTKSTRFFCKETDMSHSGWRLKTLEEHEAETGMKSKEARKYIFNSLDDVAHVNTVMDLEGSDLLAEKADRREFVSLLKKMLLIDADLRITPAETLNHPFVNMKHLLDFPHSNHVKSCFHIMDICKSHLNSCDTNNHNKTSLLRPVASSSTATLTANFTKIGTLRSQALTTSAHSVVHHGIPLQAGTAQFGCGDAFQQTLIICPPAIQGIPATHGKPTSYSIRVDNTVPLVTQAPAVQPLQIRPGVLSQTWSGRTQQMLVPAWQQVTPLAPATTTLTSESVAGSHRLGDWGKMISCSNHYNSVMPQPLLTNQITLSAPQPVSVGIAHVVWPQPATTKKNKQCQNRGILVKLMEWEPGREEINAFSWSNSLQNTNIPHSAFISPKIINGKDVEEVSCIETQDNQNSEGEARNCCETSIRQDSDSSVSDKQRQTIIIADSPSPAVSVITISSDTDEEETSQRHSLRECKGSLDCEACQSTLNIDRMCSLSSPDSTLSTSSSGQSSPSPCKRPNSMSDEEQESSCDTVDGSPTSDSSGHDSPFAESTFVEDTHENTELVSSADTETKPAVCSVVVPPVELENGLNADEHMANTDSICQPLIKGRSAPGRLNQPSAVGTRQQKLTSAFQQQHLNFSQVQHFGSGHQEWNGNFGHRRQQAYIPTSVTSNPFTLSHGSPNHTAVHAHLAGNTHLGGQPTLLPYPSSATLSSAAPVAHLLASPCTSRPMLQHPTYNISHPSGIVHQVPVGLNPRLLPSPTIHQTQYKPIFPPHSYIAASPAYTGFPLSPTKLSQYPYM

SMILES | residual activity [1] [%] | residual activity [2] [%] | residual activity [3] [%] | residual activity [4] [%] | residual activity [5] [%] | residual activity [6] [%] | residual activity [7] [%] | residual activity [8] [%] | residual activity [9] [%] | residual activity [10] [%] | residual activity [11] [%] | residual activity [12] [%] | residual activity [13] [%] | residual activity [14] [%] | residual activity [15] | residual activity [16] [%] | residual activity [17] [%] | residual activity [18] [%] | residual activity [19] [%] | residual activity [20] [%]
CC(C)n1cnc2c(NCc3ccccc3)nc(NCCCO)nc21 | 106 | 101 | 95 | 81 | 70 | 84 | 81 | 78 | 103 | 107 | 88 | 81 | 91 | 94 | 109% (inactive) | 105 | 91 | 72 | 103 | 96
Nc1n[nH]c2nnc(-c3c(-c4ccccc4)nn4ccccc34)cc12 | 93 | 128 | 85 | 76 | 40 | 87 | 40 | 85 | 78 | 93 | 56 | 19 | 47 | 16 | 115% (inactive) | 100 | 56 | 12 | 96 | 49
O=C(O)c1ccc2c3c1cccc3c(=O)n1c3ccccc3nc21 | 48 | 91 | 92 | 102 | 81 | 104 | 95 | 68 | 74 | 95 | 76 | 84 | 109 | 107 | 105% (inactive) | 92 | 110 | 57 | 101 | 84
COc1cc2ncc(-c3ccccc3)nc2cc1OC | 100 | 76 | 64 | 69 | 56 |  |  | 133 |  |  |  |  |  |  |  | 68 |  |  | 96 | 99
N#Cc1cnc2cnc(NCc3cccnc3)cc2c1Nc1ccc(F)c(Cl)c1 |  | 102 | 67 | 17 | 12 |  | 91 | 97 |  | 94 | 85 | 83 | 4 | 5 |  |  | 80 | 39 | 101 | 91
Cn1cc(/C=C2\C(=O)Nc3ccc(S(N)(=O)=O)cc32)c2ccccc21 | 32 | 101 | 50 | 26 | 5 | 56 | 47 | 118 | 114 | 109 | 96 | 98 | 84 | 49 | 110% (inactive) | 87 | 84 | 59 | 103 | 103
CCN(CC)C(=O)c1ccc(Nc2nc(OCC3CCCCC3)c3nc[nH]c3n2)cc1 | 62 |  |  | 31 | 5 | 43 | 7 |  |  | 95 |  | 55 | 78 | 39 | 99% (inactive) | 103 | 72 | 23 | 93 | 51
COc1ccc(OC)c2c(=S)c3ccccc3[nH]c12 | 73 | 114 | 56 | 85 | 70 | 101 | 95 | 103 | 136 | 86 | 77 | 63 | 81 | 89 | 109% (inactive) | 80 | 96 | 73 | 108 | 84
